These results are taken from PubChem BioAssay (NCI).

Holding throughout (assay): NCI-60 one-dose screen, 48 h (100 = growth as untreated, 0 = no growth, -100 = all killed)
Assay [1] concerns HCT-15 colon. As to conditions: 10 µM unless noted.
The subject of assay [2] is HT29 colon. To be noted: 10 µM unless noted.
Assay [3] deals with SNB-75 CNS. To be noted: 10 µM unless noted.
In assay [4] the test system is SNB-19 CNS. To be noted: 10 µM unless noted.
In assay [5] the test system is PC-3 prostate. As to conditions: 10 µM unless noted.
Assay [6] relates to SK-MEL-5 melanoma. To be noted: 10 µM unless noted.
Assay [7] concerns UACC-62 melanoma. To be noted: 10 µM unless noted.
For assay [8], the system named is SK-MEL-28 melanoma. As to conditions: 10 µM unless noted.
The test system of assay [9] is SK-MEL-2 melanoma. As to conditions: 10 µM unless noted.
Assay [10] concerns EKVX NSCLC. To be noted: 10 µM unless noted.
For assay [11], the system named is SN12C renal. To be noted: 10 µM unless noted.
Assay [12] concerns UO-31 renal. As to conditions: 10 µM unless noted.
Assay [13] has as its system TK-10 renal. To be noted: 10 µM unless noted.
Assay [14] has as its system ACHN renal. As to conditions: 10 µM unless noted.
The test system of assay [15] is CAKI-1 renal. To be noted: 10 µM unless noted.
Assay [16] concerns A498 renal. As to conditions: 10 µM unless noted.
The subject of assay [17] is CCRF-CEM leukemia. To be noted: 10 µM unless noted.
Assay [18] deals with MOLT-4 leukemia. To be noted: 10 µM unless noted.
The subject of assay [19] is LOX IMVI melanoma. As to conditions: 10 µM.
In assay [20] the test system is U251 CNS. As to conditions: 10 µM unless noted.

This is part of a sample that, as a whole, favours compounds with a hit. Of some 83,000 tested, about 20% had one in any assay.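 How to read the values: 0–100, growth inhibition (40 = 60% inhibited); 0, no net growth; -100 to 0, cell death (-40 = 40% of starting cells died; -100 = all dead).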 Unmarked numbers belong to inactive results. The source made the active and inactive calls. Rule for the calls: active = growth percent below 10; inactive = the rest.

Turning to `CCCc1cccc(CCC)c1NC(=O)Nc1cc(Cl)cc(Cl)c1`, the growth was 113% in assay [1]; 107% in assay [2]; 108% in assay [3]; 99.5% in assay [4]; 101% in assay [5]; 94.3% in [6]. Also, the growth in assay [7] was 90%; in assay [8] it was 103%; in [9], 106%; in [10], 109%; in assay [11], 91%; in [12], 69.7%. The growth in assay [13] is 106%; in assay [14] it was 101%; in [15] it was 83.5%; in assay [16], 95.9%; in assay [17] it was 91.6%; in assay [18], 101%.
As for `c1ccc2[nH]c(Cc3nc4ccccc4[nH]3)nc2c1`, the growth in assay [1] was 107%; in [2], 112%; in assay [3], 94.9%; in [4], 130%; in [5] it was 93.7%; in assay [6], 104%. For the same compound, the growth in assay [7] is 105%; in assay [19], 109%; in assay [8] it was 94.3%; in assay [9], 121%; in [10] it was 104%; in assay [11], 107%. Further, the growth in assay [12] was 95.3%; in assay [13] it was 122%; in assay [14], 96.2%; in assay [16], 98.5%; in assay [17], 27.9%; in assay [18], 110%.
For the compound `COc1ccc(C2CC(c3ccccc3)=Nc3ccccc3S2)cc1` (centres undefined), the growth in assay [1] was 98.3%; in assay [2] it was 92.8%; in [3], 80.7%; in assay [4], 93.8%; in assay [5], 82.7%; in [6], 94.2%. Also, the growth in assay [7] was 97.9%; in [19], 95%; in assay [8] it was 98.4%; in [9], 85.6%; in assay [11] it was 103%; in [12] it was 57.5%. In addition, the growth in assay [13] was 113%; in assay [15], 84%; in assay [16], 91.8%; in [17] it was 85.2%; in assay [18] it was 77.6%.
`CCCCCC/C=C\CCCCCCCCCc1cc(O)cc(OC)c1O`: the growth is 3.68% (active) in assay [1]; 8.67% (active) in assay [2]; 24% in assay [4]; 10.2% in assay [20]; 1.77% (active) in assay [5]; -29% (active) in assay [6]. Further, the growth in [7] is 6.32% (active); in assay [19], -86.3% (active); in assay [8] it was 24%; in assay [9] it was -25.5% (active); in assay [10], 14.5%; in assay [11], 8.94% (active). In addition, the growth in [12] is -19.1% (active); in assay [13], 24.3%; in assay [14], 12.7%; in [16] it was -18.5% (active); in assay [18], 2.69% (active).
For `Nc1cc2c(cc1Cl)C(=O)c1ccccc1C2=O`, the growth in assay [1] is 70.6%; in assay [2] it was 83.8%; in [4], 36.2%; in [20], -34.1% (active); in assay [6] it was 91.9%; in assay [7] it was 73.2%. Moreover, the growth is 101% in assay [8]; 111% in assay [9]; 42.5% in assay [10]; 34% in assay [11]; -15% (active) in assay [12]; 33.8% in assay [13]. For the same compound, the growth in assay [14] was 3.29% (active); in assay [15], 41.5%; in assay [16], 103%; in assay [17], 80.5%; in assay [18], 85.8%.
In the case of `COc1ccc(-c2csc(NC(=O)Nc3nc(-c4ccc(OC)cc4)cs3)n2)cc1`, the growth in [1] is 86.5%; in assay [2], 104%; in [4], 96.6%; in assay [20], 79.5%; in [5] it was 67.4%; in assay [6] it was 29.3%. The growth in [7] is 81.3%; in [19], 83.6%; in assay [8], 99%; in assay [9], 116%; in assay [10], 72.3%; in [12] it was 75.4%. The growth in assay [13] is 99.8%; in assay [14], 90.1%; in assay [15], 81.5%; in [16], 96.3%; in [17], 76%; in assay [18], 34.8%.
Consider `C/C(Cc1ccccc1)=N\O`, for which the growth is 96.9% in [1]; 101% in assay [2]; 108% in assay [4]; 104% in [20]; 88.4% in [5]; 99.4% in assay [6]. The growth in [7] was 106%; in [19], 119%; in assay [8], 111%; in assay [9] it was 104%; in assay [10], 116%; in assay [12], 102%. The growth is 103% in [13]; 106% in assay [14]; 115% in assay [15]; 103% in assay [16]; -29.9% (active) in [17]; 5.17% (active) in [18].
With `CC(=O)Nc1ccc(/C=C2\SC(=S)N(/C=C(\C(C)=O)C(N)=O)C2=O)cc1`, the growth in assay [1] was 98.2%; in assay [2], 97.4%; in assay [4] it was 100%; in assay [20], 90.3%; in assay [6], 88.7%; in [7] it was 87.6%. For the same compound, the growth in assay [19] is 78.3%; in assay [8] it was 93.4%; in assay [9], 87.7%; in [10] it was 94.2%; in assay [11], 95.5%; in [12], 68.4%. Besides, the growth is 97.4% in [13], 97.8% in assay [14], 98.3% in assay [15] and 101% in [16].
For the compound `Cc1c(-c2ccc(C3CCCCC3)cc2)nc2ccc(F)cc2c1C(=O)O`, the growth in [1] was 25.1%; in assay [2], 31.6%; in [4], 61.7%; in [20], 44.2%; in [6], 32.9%; in [7], 43.3%. Also, the growth in assay [19] was 8.7% (active); in [8], 60.8%; in [11], 45.2%; in assay [12] it was 34.3%; in assay [14], 43%; in assay [15], -2.23% (active). In addition, the growth in [16] is 89.7%; in [17] it was 35.7%; in assay [18] it was 15.2%.
